# Screening results deposited in PubChem by National Center for Advancing Translational Sciences (NCATS).
# Rows were chosen to be rich in hits. Some 1.3% of all compounds tested hit in one or more screens of this group.
# Vif-APOBEC3G blk – blocks the Vif interaction with human APOBEC3G. HeLa A3G-eYFP + Vif (tagged APOBEC3G with the HIV-1 protein that degrades it), YFP fluorescence, overnight. Potency, µM (series often up to 46.1 µM), for inactives: at the highest dose activity, negative = active, actives largely listed as inhibitors. 0.076% of 410,000 active; note: potency is the fitted concentration of half-maximal effect; % is set by controls: 0 for no effect and ±100 for the full control effect; nearly all actives have a fitted effect of over 60% in size
#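 Read-out is eYFP fluorescence (Ex 488/Em 500-530) from Vif-expressing HeLa A3G-eYFP cells; more signal means A3G escaped Vif-mediated degradation. Cells plated overnight, compound pinned in, incubated overnight at 37 deg C.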
# Vif-A3F inh – blocks the Vif interaction with APOBEC3F. 0.2% of 390,000 active. HeLa A3F-eYFP + Vif (tagged APOBEC3F with the HIV-1 protein that degrades it), YFP fluorescence increase. Potency, µM (titrated, usually from 46.1 µM), for the others: top-dose activity, negative = active; note: potency is the fitted concentration of half-maximal effect; % of control where 0% means no effect; nearly all actives have a fitted effect of over 65% in size
#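 HeLa cells stably expressing A3F-eYFP plus Vif, plated and incubated overnight at 37 deg C, then exposed to compounds overnight at 37 deg C. Blocked degradation read as raised yellow fluorescence (Ex 488/Em 500-530).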
# 12-LOX inh – ALOX12 (human) lipoxygenase inhibition. P18054. purified 12hLO, xylenol orange hydroperoxide absorbance. Potency, µM (series often up to 108 µM), without a hit: at the top dose activity change, negative = inhibition, usual class: inhibitors. 1.1% of 580,000 active. AID 1671190; note: potency is the fitted concentration of half-maximal effect; % is set by controls: 0 for no effect and ±100 for the full control effect
#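 Purified human 12hLO at 150 nM in 25 mM Hepes, 0.01% Triton X-100, pH 7.0, preincubated 15 min at room temperature with compound. Reaction started with 40 uM arachidonic acid, 30 min at room temperature. Hydroperoxide measured by Fe-xylenol orange, 573/405 nm absorbance ratio.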
# Glioma ERSR ind – inducers of ER stress response in human glioma cells; AID 602332; U87-MG GRP78 promoter luciferase reporter, 16 h; 0.02% of 420,000 active; Potency, µM, for the others: at the top dose activation, actives largely listed as activators; note: potency is the fitted concentration of half-maximal effect; series mostly up to about 76 µM; % of control where 0% means no effect; nearly all actives have a fitted effect of over 35% in size
#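 ERSR induction read as luciferase luminescence (Bright-Glo, 10 min at room temperature) in stably transfected human U87-MG glioma cells exposed to compounds for 16 h, using GRP78 as sensor.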
# TRPML1 blocker – inhibitors of human TRPML1 channel; AID 624415; activity change, negative = inhibition, % (concentration not given with the values); Q9GZU1; TRPML1-inducible cells, Ca2+ dye fluorescence, FDSS; active compounds read low; inhibition of EC80 agonist-evoked calcium signal; 0.02% of 390,000 active; in the data active = activity change below about -50%; inconclusive = between about -30% and that limit;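 note: stimulus is agonist 54-4 at its EC80 concentration; % is set by controls: 0 for no effect and ±100 for the full control effect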
# Target sequence (Q9GZU1 whole entry, looked up): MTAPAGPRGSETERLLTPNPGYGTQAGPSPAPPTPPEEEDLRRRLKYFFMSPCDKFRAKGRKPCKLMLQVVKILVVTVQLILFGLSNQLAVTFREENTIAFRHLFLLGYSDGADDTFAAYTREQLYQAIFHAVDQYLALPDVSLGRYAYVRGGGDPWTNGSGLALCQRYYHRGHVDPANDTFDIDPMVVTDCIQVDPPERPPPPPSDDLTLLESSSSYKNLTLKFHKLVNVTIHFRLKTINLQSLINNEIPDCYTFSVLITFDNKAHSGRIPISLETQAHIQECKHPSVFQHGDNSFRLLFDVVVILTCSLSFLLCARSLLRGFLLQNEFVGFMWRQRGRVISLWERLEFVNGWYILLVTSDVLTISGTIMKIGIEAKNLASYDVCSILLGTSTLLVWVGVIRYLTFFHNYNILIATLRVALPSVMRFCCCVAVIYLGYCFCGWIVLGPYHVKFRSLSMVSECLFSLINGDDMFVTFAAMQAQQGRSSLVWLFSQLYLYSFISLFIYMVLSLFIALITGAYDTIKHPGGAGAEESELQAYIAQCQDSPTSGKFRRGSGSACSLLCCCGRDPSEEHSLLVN
#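 Tet-induced TRPML1-DL cells loaded with Ca8 no-wash calcium dye were read kinetically on FDSS. Compound addition was followed by EC80 agonist 54-4 (4 uM final); inhibition was read over 110 s.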
# TRPML1 agonist – activates the human TRPML1 channel. AID 624414. 0.12% of 410,000 active. TRPML1-expressing cells, Ca2+ dye fluorescence, FDSS. activation, % (test concentration not listed); in the data active = activation above about 50%; inconclusive = mostly about 30% to 49%; note: 0% is about no effect
#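 Tet-induced TRPML1-DL cells, 1,500 per well, cultured overnight, were loaded with a no-wash Ca2+ dye for 45–90 min. Calcium fluorescence was recorded on the FDSS for 110 s after compound addition, before the EC80 agonist (4 uM 54-4) was added.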
# Starred values were filed as active, the others as inactive; ? = inconclusive; · = not tested or not shown; ! = a repeat was not active; [ ] = dose if it differs, or a comment. Unless noted, calls come from the whole dose curve; as a rule, active = well fitted curve in the direction sought with a large enough effect; inconclusive = small, poorly fitted or top-dose-only effect, or another doubt; inactive = no such curve, though single readings can be large; an effect the other way counts as inactive or inconclusive.
SMILES,Vif-APOBEC3G blk,Vif-A3F inh,12-LOX inh,Glioma ERSR ind,TRPML1 blocker,TRPML1 agonist
O=C(CSc1nnnn1-c1cccc(F)c1)NCC1(N2CCOCC2)CCCCC1,·,·,3%,·,·,·
Cc1cccc(NC(=O)C(=O)N/N=C/c2ccncc2)c1,2%,-22%,-5%,-3%,0,0
c1ccc(-c2cc3n(c2)CCc2ccccc2-3)cc1,3%,-2%,6.3µM*!,?,6,0
C=CCN1C(=O)c2cccc3c(N4CCCCC4)ccc(c23)C1=O,?,7.1µM*,-1%,4%,2,55*
Cc1ncsc1CCO,·,·,6%[176 µM],·,·,·
N#CC1(NC(=O)CNc2cccc(F)c2)CCCC1,·,·,5%,·,·,·
O=C(Nc1ccccc1)N[C@H]1[C@H](O)[C@@H](N2CCN(c3ccccc3)CC2)[C@@H]2OC[C@H]1O2,·,·,112µM*,·,·,·
CCn1c2ccccc2c2cc(CN3CCN(Cc4ccccc4F)CC3)ccc21,-2%,-20%,28µM*,-5%,1,1
CC(C)(c1nnnn1-c1ccc(Cl)cc1)N1CCOCC1,·,·,-5%,·,·,·
O=C(O)c1ccc(NC(=S)NC(=O)c2ccc(-c3ccc(Br)cc3)o2)cc1,-4%,0%,18µM*,4%,6,0
CC(C)=CC(=O)NCCSC1CCCC1,·,·,19%,·,·,·
COc1ccc(C)cc1NC(=O)c1nn(C)c(=O)c2ccccc12,·,·,23%,·,·,·
Cc1nn(C)c(C)c1NC(=O)CCl,-1%,-2%,14µM*,-3%,6,1
COc1cc(OC)cc(C(=O)N2CCN(C(=O)c3cccc(F)c3)CC2)c1,1%,3%,26%,-4%,-7,0
O=C(Nc1ccccc1Cl)C1Sc2nnc(-c3ccccc3)n2NC12CCCC2 (stereo not drawn),·,·,81%,·,·,·
COc1ccc(CN2C(=O)c3cccnc3C2Nc2cc(Cl)ccc2OC)cc1 (stereo not drawn),2%,-8%,13µM*,7%,8,1
COc1ccc(S(=O)(=O)/N=C2/NC(=O)/C(=C\c3ccco3)S2)cc1,0%,6%,40µM*,-1%,5,-1
CCOC(=O)c1c(C)c(C(=O)NCc2ccco2)c(C)n1C,-4%,0%,-16%,-3%,18,0
O=C(O)c1csc(N/N=C/c2ccc(Br)cc2)n1,-8%,?,35µM*,2%,9,-1
COc1cccc2cc(-c3cc(=O)oc4cc(OC(=O)N5CCOCC5)ccc34)c(=O)oc12,·,·,33%,·,·,·
COc1ccc(/C=N/NC(N)=S)cc1OC(=O)c1cccc2ccccc12,-27%,-2%,16µM*,0%,-12,0
O=C(Nc1ccc(Cl)cc1)C(Cl)C(=O)c1ccccc1 (stereo not drawn),1%,1%,?,-5%,14,1
O=C1c2ccccc2S(=O)(=O)c2cc(C(=O)N(c3ccccn3)c3ccccn3)ccc21,0%,-2%,-7%,0%,-6,64*
Cc1cccc(C(=O)Nc2ccc(NC(=S)NC(=O)c3cccc(Cl)c3)cc2)c1,·,·,18µM*,·,·,·
O=C(CCc1c[nH]c2ccccc12)OCC(=O)N1CCCCCC1,·,·,-32%,·,·,·
SMILES,Vif-APOBEC3G blk,Vif-A3F inh,12-LOX inh,Glioma ERSR ind,TRPML1 blocker,TRPML1 agonist
COc1ccc(NC(=O)CSc2nc(O)cc(=O)n2-c2ccccc2OC)cc1,0%,-3%,?,-5%,-20,1
C#CCOCCOCCOCCNc1nc(N2CCN(C(=O)[C@H](CC(N)=O)n3cc(C(N)[C@@H](C)CC)nn3)CC2)nc(N2CCN(C(=O)[C@H](CCCCN)n3cc([C@@H](N)CC(N)=O)nn3)CC2)n1 (stereo partly drawn),7%,1%,-5%,-4%,18,0
N#C/C(=C\c1ccc(N2CCOCC2)o1)c1nc2ccccc2[nH]1,2%,?,119%,-10%,-13,60*
COCc1cc(C)nc(SCC(=O)c2ccc(O)c(O)c2)c1C#N,0%,-10%,0.89µM*,6%,-4,0
CC(C)Cc1noc(CN2CCC(c3nc4cc(Cl)ccc4o3)CC2)n1,·,·,24%,·,·,·
COc1ccc(-c2cc(NC(=O)c3c(C)noc3C(C)C)ccc2OC(F)F)cc1,·,·,3%,·,·,·
O=C(O)c1ccccc1-c1ccccc1C(=O)Nc1ccc(-c2nc3cc(Cl)ccc3o2)cc1,-16%,-13%,45µM*,16%,-15,0
Cc1ccc(S(=O)(=O)C=CS(=O)(=O)c2ccc(C)cc2)cc1,?,2%,8.9µM*,-12%,24,6
COc1ccc(Cc2c(-c3ccc(C)cc3)nc3ccc(Cl)cn23)c(C)c1,-13%,·,40µM*,3%,50,0
O=c1c(-c2ccco2)nc2ccccc2n1C(c1ccccc1)c1nc2ccccc2[nH]1 (stereo not drawn),·,·,18µM*,·,·,·
CCOC(=O)CSC1=C(C#N)C(c2ccccc2)C(C(C)=O)=C(C)N1 (stereo not drawn),-5%,3%,-19%,-3%,-7,0
O=C(COc1ccc(F)cc1Cl)Nc1nc(-c2ccccn2)cs1,·,·,5%,·,·,·
CCc1c(C)sc(NC(=O)C2CC2)c1C#N,·,·,28µM*,·,·,·
Cc1cc(C)c2c(CC(=O)O)c(C)[nH]c2c1,-4%,8%,50µM*,-3%,-11,0
CCc1cccc(CC)c1NC(=O)COC(=O)c1ccc2ccccc2n1,·,·,6.3µM*,·,·,·
CCN1CCN(S(=O)(=O)c2ccc(Cl)c(C(=O)Nc3ccccc3N3CCCC3)c2)CC1,1%,-11%,·,-4%,-2,1
CC(C)c1nc(C#N)c(N2CCN(c3ccccc3)CC2)o1,·,·,4%,·,·,·
CN(C)C1(CNC(=O)C2CCN(C(=O)c3ccc(F)cc3)CC2)CCCCCC1,·,·,46%,·,·,·
COc1cccc(Oc2coc3cc(OC(=O)c4ccc(F)cc4)ccc3c2=O)c1,·,·,-3%,·,·,·
CCN1c2cc(C(=O)Nc3ccc(Cl)cc3)ccc2C(=O)N2CCCCCC21 (stereo not drawn),·,·,9%,·,·,·
C/C=C(/C(=C/C)c1ccc(O)cc1)c1ccc(O)cc1,?,-14%,50µM*!,7%,-13,2
Cc1ccc(NC(=S)NC(=O)c2ccc(F)cc2)cc1S(=O)(=O)Nc1ccccc1Cl,2%,-11%,5µM*,4%,23,1
Cc1ccc(S(=O)(=O)CS(=O)(=O)c2ccc(C)cc2)cc1,2%,-1%,7%,-6%,-2,0
CC(=O)Nc1ccc(Nc2ccc(S(=O)(=O)C(F)(F)F)cc2[N+](=O)[O-])cc1,-7%,3%,7%,-6%,7,1
N#C/C(=C\c1ccc(-c2ccc([N+](=O)[O-])cc2)o1)C(=O)Nc1nc(-c2cccs2)cs1,-30%,?,-26%,0%,-101*,0
COc1ccc(CN2CCN(Cc3c[nH]c4ccccc34)CC2)cc1,2%,7%,0.71µM*,-3%,-6,1
CSc1cccc(NC(=S)N2CCCN(Cc3cccc(Cl)c3)C2)c1,-8%,-6%,35µM*,3%,-18,-1
CCOC(=O)c1cnc2nc(-c3cccnc3)nn2c1C,·,·,11%,·,·,·
COc1cccc(C2CC(N)C2)c1 (stereo not drawn),·,·,16%,·,·,·
